Results as given in article PMC11006913.
Residue numbers refer to the chain shown, from its start.

What was measured:
Assay in all cases: PBM; 200 nM protein, PBS
Settings in all cases: dsDNA, one strand shown
HOXA4 [1] = target: HOXA4 (Homo sapiens, UniProt Q00056 201-287, W262R)
HOXC10 [2] = target: HOXC10 (Homo sapiens, UniProt Q9NYD6 254-340)
PRRX1 [3] = target: PRRX1 (Homo sapiens, UniProt P54821 80-166, F113S)
HOXA2 [4] = target: HOXA2 (Homo sapiens, UniProt O43364 129-215, R185T)
HOXA4 [5] = target: HOXA4 (Homo sapiens, UniProt Q00056 201-287, R217L)
Chain of HOXA4 (Homo sapiens, UniProt Q00056 201-287, R217L) (Q00056 201-287 R217L): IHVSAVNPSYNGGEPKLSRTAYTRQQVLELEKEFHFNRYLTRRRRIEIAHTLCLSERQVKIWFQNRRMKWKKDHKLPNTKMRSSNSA

NKX2-6 [6] = target: T1, NKX2-6 (Homo sapiens, UniProt A6NCS4 118-204)
T1 sequence: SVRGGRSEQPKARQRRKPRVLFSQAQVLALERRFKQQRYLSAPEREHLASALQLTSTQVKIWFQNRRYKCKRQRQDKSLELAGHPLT

HOXA2 [7] = target: HOXA2 (Homo sapiens, UniProt O43364 129-215, R185K)
Chain of HOXA2 (Homo sapiens, UniProt O43364 129-215, R185K) (O43364 129-215 R185K): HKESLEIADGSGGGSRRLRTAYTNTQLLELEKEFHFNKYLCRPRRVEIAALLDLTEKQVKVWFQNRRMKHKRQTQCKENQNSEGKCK

HOXA4 [8] = target: HOXA4 (Homo sapiens, UniProt Q00056 201-287)
Chain of HOXA4 (Homo sapiens, UniProt Q00056 201-287) (Q00056 201-287): as the sequence (Q00056 201-287 R217L) above, with L17R counted along it

HOXC10 [9] = target: HOXC10 (Homo sapiens, UniProt Q9NYD6 254-340, K271E)
Chain of HOXC10 (Homo sapiens, UniProt Q9NYD6 254-340, K271E) (Q9NYD6 254-340 K271E): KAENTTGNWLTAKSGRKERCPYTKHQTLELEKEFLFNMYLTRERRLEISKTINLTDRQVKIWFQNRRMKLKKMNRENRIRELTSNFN

NKX2-6 [10] = target: T2, NKX2-6 (Homo sapiens, UniProt A6NCS4 118-204, F151L)
T2 sequence: T1 sequence with F34L

HOXA2 [11] = target: HOXA2 (Homo sapiens, UniProt O43364 129-215, Y150S)
Chain of HOXA2 (Homo sapiens, UniProt O43364 129-215, Y150S) (O43364 129-215 Y150S): as the sequence (O43364 129-215 R185K) above, with Y22S, K57R counted along it

HOXA4 [12] = target: HOXA4 (Homo sapiens, UniProt Q00056 201-287, W262F)
Chain of HOXA4 (Homo sapiens, UniProt Q00056 201-287, W262F) (Q00056 201-287 W262F): as the sequence (Q00056 201-287 R217L) above, with L17R, W62F counted along it

PRRX1 [13] = target: PRRX1 (Homo sapiens, UniProt P54821 80-166)
Chain of PRRX1 (Homo sapiens, UniProt P54821 80-166) (P54821 80-166): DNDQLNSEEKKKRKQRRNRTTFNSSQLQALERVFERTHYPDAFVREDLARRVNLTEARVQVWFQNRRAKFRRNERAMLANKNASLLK

HOXA2 [14] = target: HOXA2 (Homo sapiens, UniProt O43364 129-215)
Chain of HOXA2 (Homo sapiens, UniProt O43364 129-215) (O43364 129-215): as the sequence (O43364 129-215 R185K) above, with K57R counted along it

ALX4 [15] = target: ALX4 (Homo sapiens, UniProt Q9H161 200-286)
Chain of ALX4 (Homo sapiens, UniProt Q9H161 200-286) (Q9H161 200-286): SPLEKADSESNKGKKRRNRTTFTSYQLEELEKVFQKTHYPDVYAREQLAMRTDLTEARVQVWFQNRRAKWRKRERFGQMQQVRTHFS

ALX4 [16] = target: ALX4 (Homo sapiens, UniProt Q9H161 200-286, Q225E)
Chain of ALX4 (Homo sapiens, UniProt Q9H161 200-286, Q225E) (Q9H161 200-286 Q225E): as the sequence (Q9H161 200-286) above, with Q26E counted along it

HOXC9 [17] = target: HOXC9 (Homo sapiens, UniProt P31274 178-260, K195R)
Chain of HOXC9 (Homo sapiens, UniProt P31274 178-260, K195R) (P31274 178-260 K195R): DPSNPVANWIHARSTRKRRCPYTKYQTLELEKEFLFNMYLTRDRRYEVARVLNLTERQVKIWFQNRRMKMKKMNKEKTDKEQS

HOXC9 [18] = target: HOXC9 (Homo sapiens, UniProt P31274 178-260)
Chain of HOXC9 (Homo sapiens, UniProt P31274 178-260) (P31274 178-260): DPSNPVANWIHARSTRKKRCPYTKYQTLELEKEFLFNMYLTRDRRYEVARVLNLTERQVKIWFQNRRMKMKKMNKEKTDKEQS

HOXC9 [19] = target: HOXC9 (Homo sapiens, UniProt P31274 178-260, R193K)
Chain of HOXC9 (Homo sapiens, UniProt P31274 178-260, R193K) (P31274 178-260 R193K): as the sequence (P31274 178-260) above, with R16K counted along it

HOXC9 [20] = target: HOXC9 (Homo sapiens, UniProt P31274 178-260, R222W)
Chain of HOXC9 (Homo sapiens, UniProt P31274 178-260, R222W) (P31274 178-260 R222W): as the sequence (P31274 178-260) above, with R45W counted along it

ALX1 [21] = target: ALX1 (Homo sapiens, UniProt Q15699 118-204, L144V)
Chain of ALX1 (Homo sapiens, UniProt Q15699 118-204, L144V) (Q15699 118-204 L144V): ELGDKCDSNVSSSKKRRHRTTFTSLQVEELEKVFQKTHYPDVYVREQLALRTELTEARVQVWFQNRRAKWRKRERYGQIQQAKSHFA

ALX1 [22] = target: ALX1 (Homo sapiens, UniProt Q15699 118-204, L144R)
Chain of ALX1 (Homo sapiens, UniProt Q15699 118-204, L144R) (Q15699 118-204 L144R): as the sequence (Q15699 118-204 L144V) above, with V27R counted along it

PROP1 [23] = target: PROP1 (Homo sapiens, UniProt O75360 56-141)
Chain of PROP1 (Homo sapiens, UniProt O75360 56-141) (O75360 56-141): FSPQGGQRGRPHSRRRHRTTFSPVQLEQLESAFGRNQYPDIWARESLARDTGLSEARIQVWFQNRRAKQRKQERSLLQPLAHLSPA

PROP1 [24] = target: PROP1 (Homo sapiens, UniProt O75360 56-141, R99H)
Chain of PROP1 (Homo sapiens, UniProt O75360 56-141, R99H) (O75360 56-141 R99H): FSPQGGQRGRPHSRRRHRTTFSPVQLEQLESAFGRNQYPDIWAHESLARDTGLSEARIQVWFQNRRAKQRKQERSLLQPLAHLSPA

PROP1 [25] = target: PROP1 (Homo sapiens, UniProt O75360 56-141, F88S)
Chain of PROP1 (Homo sapiens, UniProt O75360 56-141, F88S) (O75360 56-141 F88S): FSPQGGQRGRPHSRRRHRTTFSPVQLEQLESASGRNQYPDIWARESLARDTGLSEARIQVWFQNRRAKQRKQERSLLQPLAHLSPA

ALX1 [26] = target: ALX1 (Homo sapiens, UniProt Q15699 118-204)
Chain of ALX1 (Homo sapiens, UniProt Q15699 118-204) (Q15699 118-204): as the sequence (Q15699 118-204 L144V) above, with V27L counted along it

SIX6 [27] = target: T3, SIX6 (Homo sapiens, UniProt O95475 114-200, L167I)
T3 sequence: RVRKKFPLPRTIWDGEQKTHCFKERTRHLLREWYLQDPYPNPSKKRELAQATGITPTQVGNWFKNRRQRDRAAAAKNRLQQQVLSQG

SIX6 [28] = target: T4, SIX6 (Homo sapiens, UniProt O95475 114-200)
T4 sequence: T3 sequence with I54L

SIX6 [29] = target: T5, SIX6 (Homo sapiens, UniProt O95475 114-200, L143M)
T5 sequence: T3 sequence with L30M, I54L

SIX6 [30] = target: T6, SIX6 (Homo sapiens, UniProt O95475 114-200, T139Q)
T6 sequence: T3 sequence with T26Q, I54L

Chain of HOXC10 (Homo sapiens, UniProt Q9NYD6 254-340) (Q9NYD6 254-340): as the sequence (Q9NYD6 254-340 K271E) above, with E18K counted along it
Chain of HOXA4 (Homo sapiens, UniProt Q00056 201-287, W262R) (Q00056 201-287 W262R): as the sequence (Q00056 201-287 R217L) above, with L17R, W62R counted along it
Chain of HOXA2 (Homo sapiens, UniProt O43364 129-215, R185T) (O43364 129-215 R185T): as the sequence (O43364 129-215 R185K) above, with K57T counted along it
Chain of PRRX1 (Homo sapiens, UniProt P54821 80-166, F113S) (P54821 80-166 F113S): as the sequence (P54821 80-166) above, with F34S counted along it

Sequence: GCCCCGAC
- binding signal (HOXA4 [1]): 9.84 upbm affinity estimate (log intensity, higher = more binding, comparable within an allelic series)
- binding signal (HOXC10 [2]): 10.1 upbm affinity estimate (log intensity, higher = more binding, comparable within an allelic series)
- binding signal (PRRX1 [3]): 9.25 upbm affinity estimate (log intensity, higher = more binding, comparable within an allelic series)
- binding signal (HOXA2 [4]): 7.21 upbm affinity estimate (log intensity, higher = more binding, comparable within an allelic series)
- binding signal (HOXA4 [5]): 9.94 upbm affinity estimate (log intensity, higher = more binding, comparable within an allelic series)
- binding signal (NKX2-6 [6]): 9.63 upbm affinity estimate (log intensity, higher = more binding, comparable within an allelic series)
- binding signal (HOXA2 [7]): 10.4 upbm affinity estimate (log intensity, higher = more binding, comparable within an allelic series)
- binding signal (HOXA4 [8]): 9.87 upbm affinity estimate (log intensity, higher = more binding, comparable within an allelic series)
- binding signal (HOXC10 [9]): 10.1 upbm affinity estimate (log intensity, higher = more binding, comparable within an allelic series)
- binding signal (NKX2-6 [10]): 9.35 upbm affinity estimate (log intensity, higher = more binding, comparable within an allelic series)
- binding signal (HOXA2 [11]): 10.5 upbm affinity estimate (log intensity, higher = more binding, comparable within an allelic series)
- binding signal (HOXA4 [12]): 10.1 upbm affinity estimate (log intensity, higher = more binding, comparable within an allelic series)
- binding signal (PRRX1 [13]): 9.52 upbm affinity estimate (log intensity, higher = more binding, comparable within an allelic series)
- binding signal (HOXA2 [14]): 7.3 upbm affinity estimate (log intensity, higher = more binding, comparable within an allelic series)

Sequence: GCCAAGCC
- binding signal (HOXA4 [1]): 9.84 upbm affinity estimate (log intensity, higher = more binding, comparable within an allelic series)
- binding signal (HOXC10 [2]): 10.1 upbm affinity estimate (log intensity, higher = more binding, comparable within an allelic series)
- binding signal (HOXA4 [5]): 9.8 upbm affinity estimate (log intensity, higher = more binding, comparable within an allelic series)
- binding signal (HOXA4 [8]): 9.92 upbm affinity estimate (log intensity, higher = more binding, comparable within an allelic series)
- binding signal (HOXC10 [9]): 10 upbm affinity estimate (log intensity, higher = more binding, comparable within an allelic series)
- binding signal (HOXA4 [12]): 9.89 upbm affinity estimate (log intensity, higher = more binding, comparable within an allelic series)

Sequence: ACCTTCGC
- binding signal (HOXA4 [1]): 9.98 upbm affinity estimate (log intensity, higher = more binding, comparable within an allelic series)
- binding signal (ALX4 [15]): 8.16 upbm affinity estimate (log intensity, higher = more binding, comparable within an allelic series)
- binding signal (ALX4 [16]): 8.2 upbm affinity estimate (log intensity, higher = more binding, comparable within an allelic series)
- binding signal (HOXA4 [5]): 9.99 upbm affinity estimate (log intensity, higher = more binding, comparable within an allelic series)
- binding signal (HOXA4 [8]): 9.8 upbm affinity estimate (log intensity, higher = more binding, comparable within an allelic series)
- binding signal (HOXA4 [12]): 10.1 upbm affinity estimate (log intensity, higher = more binding, comparable within an allelic series)

Sequence: CCCGAGGG
- binding signal (HOXA4 [1]): 9.81 upbm affinity estimate (log intensity, higher = more binding, comparable within an allelic series)
- binding signal (HOXC9 [17]): 9.47 upbm affinity estimate (log intensity, higher = more binding, comparable within an allelic series)
- binding signal (HOXA4 [5]): 9.62 upbm affinity estimate (log intensity, higher = more binding, comparable within an allelic series)
- binding signal (HOXC9 [18]): 9.55 upbm affinity estimate (log intensity, higher = more binding, comparable within an allelic series)
- binding signal (HOXC9 [19]): 9.54 upbm affinity estimate (log intensity, higher = more binding, comparable within an allelic series)
- binding signal (HOXA4 [8]): 9.66 upbm affinity estimate (log intensity, higher = more binding, comparable within an allelic series)
- binding signal (HOXC9 [20]): 9.61 upbm affinity estimate (log intensity, higher = more binding, comparable within an allelic series)
- binding signal (HOXA4 [12]): 9.77 upbm affinity estimate (log intensity, higher = more binding, comparable within an allelic series)

Sequence: CCGAGAGG
- binding signal (HOXA4 [1]): 9.76 upbm affinity estimate (log intensity, higher = more binding, comparable within an allelic series)
- binding signal (HOXC9 [17]): 9.41 upbm affinity estimate (log intensity, higher = more binding, comparable within an allelic series)
- binding signal (HOXA4 [5]): 9.77 upbm affinity estimate (log intensity, higher = more binding, comparable within an allelic series)
- binding signal (HOXC9 [18]): 9.42 upbm affinity estimate (log intensity, higher = more binding, comparable within an allelic series)
- binding signal (ALX1 [21]): 6.38 upbm affinity estimate (log intensity, higher = more binding, comparable within an allelic series)
- binding signal (HOXC9 [19]): 9.45 upbm affinity estimate (log intensity, higher = more binding, comparable within an allelic series)
- binding signal (ALX1 [22]): 6.33 upbm affinity estimate (log intensity, higher = more binding, comparable within an allelic series)
- binding signal (HOXA4 [8]): 9.59 upbm affinity estimate (log intensity, higher = more binding, comparable within an allelic series)
- binding signal (PROP1 [23]): 6.47 upbm affinity estimate (log intensity, higher = more binding, comparable within an allelic series)
- binding signal (PROP1 [24]): 6.52 upbm affinity estimate (log intensity, higher = more binding, comparable within an allelic series)
- binding signal (HOXC9 [20]): 9.58 upbm affinity estimate (log intensity, higher = more binding, comparable within an allelic series)
- binding signal (PROP1 [25]): 6.64 upbm affinity estimate (log intensity, higher = more binding, comparable within an allelic series)
- binding signal (ALX1 [26]): 6.34 upbm affinity estimate (log intensity, higher = more binding, comparable within an allelic series)
- binding signal (HOXA4 [12]): 9.74 upbm affinity estimate (log intensity, higher = more binding, comparable within an allelic series)

Sequence: ATACTAAC
- binding signal (SIX6 [27]): 10.1 upbm affinity estimate (log intensity, higher = more binding, comparable within an allelic series)
- binding signal (SIX6 [28]): 10.1 upbm affinity estimate (log intensity, higher = more binding, comparable within an allelic series)

Sequence: CCCCACGG
- binding signal (HOXA4 [1]): 9.8 upbm affinity estimate (log intensity, higher = more binding, comparable within an allelic series)
- binding signal (HOXC10 [2]): 10.1 upbm affinity estimate (log intensity, higher = more binding, comparable within an allelic series)
- binding signal (HOXA4 [5]): 9.68 upbm affinity estimate (log intensity, higher = more binding, comparable within an allelic series)
- binding signal (HOXA4 [8]): 9.82 upbm affinity estimate (log intensity, higher = more binding, comparable within an allelic series)
- binding signal (HOXC10 [9]): 10 upbm affinity estimate (log intensity, higher = more binding, comparable within an allelic series)
- binding signal (HOXA4 [12]): 9.88 upbm affinity estimate (log intensity, higher = more binding, comparable within an allelic series)

Sequence: GGATCACA
- binding signal (SIX6 [27]): 11.1 upbm affinity estimate (log intensity, higher = more binding, comparable within an allelic series)
- binding signal (SIX6 [29]): 10.9 upbm affinity estimate (log intensity, higher = more binding, comparable within an allelic series)
- binding signal (SIX6 [30]): 11.2 upbm affinity estimate (log intensity, higher = more binding, comparable within an allelic series)
